# Source: PubChem BioAssay AID463173 (ICCB-Longwood Screening Facility, Harvard Medical School, 2010)
# The campaign covered roughly 52,000 compounds. About 1,700 (3.3%) were called active. The entries come from a sample that favours actives as a whole. Values without a mark were called inactive. No stated cut-off is given here; in the data, active means survival mostly below about 52% (no sharp cut-off); inactive means mostly above about 56%.
# Test system: Wild type
# Experiment: S. aureus survival, RN4220 and DeltatarO strains – OD600, teichoic acid synthesis inhibitors, primary screen (AID 463173)
# Conditions: S. aureus RN4220 wild type/DeltatarO growth, OD600, 18 h, active compounds read low, screened at 18.75 µg/mL (by protocol)
row,Structure (SMILES),survival
1,Cc1ccc(S(=O)(=O)Nc2cc3c(cc2C)n(C)c(=O)c(=O)n3C)cc1,-4% (active)
2,Cc1ccc(C(=O)CC2(O)C(=O)N(CCc3ccccc3)c3ccc(Br)cc32)cc1 (stereo not given),24%
3,COc1ccc(-c2noc(-c3ccc(NCCc4ccccc4)c([N+](=O)[O-])c3)n2)cc1,84%
4,O=C(NCc1ccc(F)cc1)C(=O)NCC(c1ccc2c(c1)OCO2)N1CCOCC1 (stereo not given),88%
5,Cc1ccc(N(Cc2cccs2)C(=O)c2ccccc2[N+](=O)[O-])cc1,82%
6,CN(C)c1ccc(-c2nnc3n(Cc4ccccc4)c(=O)c4ccccc4n23)cc1,83%
7,CCOC(=O)c1c(S(=O)(=O)N2CCCC(C(=O)Nc3ncccc3C)C2)c(C)n(C)c1C (stereo not given),71%
8,Cc1ccc(OC(=O)c2cc(-c3ccc4c(c3)OCCO4)on2)c(C)c1,-6% (active)
9,Cc1cc(C(=O)O)c2c(=O)n(C)c(=O)n(C)c2n1,81%
10,COc1ccccc1C(=O)Nc1c(C(=O)NC(C)(C)C)oc2ccccc12,80%
11,N=C1SCC(=O)N1c1ccc(Cl)cc1,124%
12,Cc1cccc(-n2c(-c3ccco3)nc3c(cnn3-c3ccccc3C)c2=O)c1,132%
13,CCN(CC)CCNC(=O)Cn1ncc2c([nH]c3ccccc32)c1=O,72%
14,CCOC(=O)c1cnc2c(Cl)cc(Cl)cc2c1Nc1ccccc1OC,65%
15,Cc1ccc(NC(=O)c2ccc(NC(=O)N3CCSc4ncccc43)cc2)c(C)c1,82%
16,CC(C)(C)OC(=O)N1CCC(c2c(C(=O)N3CCN(C(=O)c4ccco4)CC3)cnn2-c2cccc(Cl)c2)CC1,95%
17,O=C(C1CCN(c2ncnc3c2nc2n3CCCCC2)CC1)N1CCN(c2ccc(Cl)cc2)CC1,55%
18,COc1ccc(-c2cc(C)no2)cc1S(=O)(=O)N1CCOc2ccccc21,80%
19,CC(C)c1ccc(NC(=O)Cc2ccc(NC(=O)N3CCCCc4ccccc43)cc2)cc1,110%
20,O=C(c1ccc2c(c1)N(Cc1cccc(Cl)c1)C(=O)c1ccccc1S2)N1CCOCC1,99%
21,CCn1cc(CCC(=O)NCc2ccccc2OC)c2ccccc21,76%
22,CC(=O)c1ccc(C(=O)N(Cc2cccnc2)c2nc3c(Cl)cccc3s2)cc1,119%
23,Cc1ccc(Sc2c(C)nn(C(=O)COc3ccccc3)c2C)cc1,9% (active)

row,Structure (SMILES),survival
1,COc1ccccc1N1CCN(C(c2ccccc2)c2nnc(-c3ccccc3Cl)o2)CC1 (stereo not given),0% (active)
2,COC(=O)c1sc2cccc(F)c2c1S(=O)(=O)N1CCN(c2ccccc2OC)CC1,47%
3,COc1ccc(CNC(=O)c2cccc(NC(=O)N3CCSc4ncccc43)c2)cc1,67%
4,CCOC(=O)c1c(NC(=O)C(C)Oc2ccccc2F)sc(C(C)=O)c1C (stereo not given),65%
5,CCOc1ccc(NC(=O)c2ccc3nc(C(C)C)oc3c2)cc1,70%
6,COC(=O)c1cc(S(=O)(=O)N2CCN(c3ccc(OC)cc3)CC2)c[nH]1,85%
7,O=c1c(S(=O)(=O)c2ccccc2)cn(Cc2ccc(F)cc2)c2cc(N3CCCCC3)c(F)cc12,74%
8,CCOCN(C(=O)Cn1c(C(C)O)nc2ccccc21)c1c(C)cccc1CC (stereo not given),117%
9,Cc1cc(C)cc(NC(=O)c2cccc3c2C(=O)N(C2CCCCC2)C3)c1,42%
10,O=S(=O)(c1ccc2nc(Nc3cccc(F)c3)ccc2c1)N1CCCC1,75%
11,Cc1ccc(C)c(N2CCN(C(c3ccc(F)cc3)c3nnc(-c4ccccc4)o3)CC2)c1 (stereo not given),14% (active)
12,CC(=O)c1cccc(NC(=O)CCCSc2nc(-c3ccco3)cc(C(F)(F)F)n2)c1,52%
13,COc1cccc(C2C(C(=O)Nc3ccccc3)=C(C)Nc3nc(-c4ccccc4)nn32)c1 (stereo not given),76%
14,O=c1c2cc3c(nc2ncn1Cc1ccc(Cl)cc1)CCCC3,76%
15,CCOc1ccc(CCNC(=O)Cn2c(C)c3cnn(-c4ccccc4)c(=O)c3c2C)cc1,95%
16,CSc1cccc(NS(=O)(=O)c2cn(C)c(C)n2)c1,59%
17,CCN(CC)CCOC(=O)c1ccc(NC(=O)c2cc3c(s2)-c2ccccc2OC3)cc1,5% (active)
18,CCNC(=O)C1CCN(c2nc3ccccc3nc2C(F)(F)F)CC1,148%
19,CCOC(=O)c1cnc2ccc(OC)cc2c1Nc1ccc(OCc2ccccc2Cl)cc1,6% (active)
20,CCOc1ccc(Cn2c(-c3ccc(OCC)c(OC)c3)nc3ccccc32)cc1OC,94%
21,Cc1ccc(C)c(NC(c2ccccc2)c2nnc(-c3ccccc3F)o2)c1 (stereo not given),5% (active)
22,CSc1nc2ccc(S(=O)(=O)N3CCCCC3)cc2s1,105%
